Experimental data: the supplement of paper PMC11732987, “Enantioselective OTUD7B fragment discovery through chemoproteomics screening and high-throughput optimisation” (Communications Chemistry, 2025)

Key:
Assay in all cases: log2 ratio of Biotin-Ahx-Ub-VS probe labelling (fragment/DMSO); higher = less target engagement (more negative = stronger competition), active = hit call of the paper (q ≤ 0.05, log2 ratio ≤ -1)
Conditions in all cases: compound concentration: 200 uM; treatment time: 3 h
USP19 = molecular target: T1, USP19 (UniProt O94966)
T1 sequence (whole entry): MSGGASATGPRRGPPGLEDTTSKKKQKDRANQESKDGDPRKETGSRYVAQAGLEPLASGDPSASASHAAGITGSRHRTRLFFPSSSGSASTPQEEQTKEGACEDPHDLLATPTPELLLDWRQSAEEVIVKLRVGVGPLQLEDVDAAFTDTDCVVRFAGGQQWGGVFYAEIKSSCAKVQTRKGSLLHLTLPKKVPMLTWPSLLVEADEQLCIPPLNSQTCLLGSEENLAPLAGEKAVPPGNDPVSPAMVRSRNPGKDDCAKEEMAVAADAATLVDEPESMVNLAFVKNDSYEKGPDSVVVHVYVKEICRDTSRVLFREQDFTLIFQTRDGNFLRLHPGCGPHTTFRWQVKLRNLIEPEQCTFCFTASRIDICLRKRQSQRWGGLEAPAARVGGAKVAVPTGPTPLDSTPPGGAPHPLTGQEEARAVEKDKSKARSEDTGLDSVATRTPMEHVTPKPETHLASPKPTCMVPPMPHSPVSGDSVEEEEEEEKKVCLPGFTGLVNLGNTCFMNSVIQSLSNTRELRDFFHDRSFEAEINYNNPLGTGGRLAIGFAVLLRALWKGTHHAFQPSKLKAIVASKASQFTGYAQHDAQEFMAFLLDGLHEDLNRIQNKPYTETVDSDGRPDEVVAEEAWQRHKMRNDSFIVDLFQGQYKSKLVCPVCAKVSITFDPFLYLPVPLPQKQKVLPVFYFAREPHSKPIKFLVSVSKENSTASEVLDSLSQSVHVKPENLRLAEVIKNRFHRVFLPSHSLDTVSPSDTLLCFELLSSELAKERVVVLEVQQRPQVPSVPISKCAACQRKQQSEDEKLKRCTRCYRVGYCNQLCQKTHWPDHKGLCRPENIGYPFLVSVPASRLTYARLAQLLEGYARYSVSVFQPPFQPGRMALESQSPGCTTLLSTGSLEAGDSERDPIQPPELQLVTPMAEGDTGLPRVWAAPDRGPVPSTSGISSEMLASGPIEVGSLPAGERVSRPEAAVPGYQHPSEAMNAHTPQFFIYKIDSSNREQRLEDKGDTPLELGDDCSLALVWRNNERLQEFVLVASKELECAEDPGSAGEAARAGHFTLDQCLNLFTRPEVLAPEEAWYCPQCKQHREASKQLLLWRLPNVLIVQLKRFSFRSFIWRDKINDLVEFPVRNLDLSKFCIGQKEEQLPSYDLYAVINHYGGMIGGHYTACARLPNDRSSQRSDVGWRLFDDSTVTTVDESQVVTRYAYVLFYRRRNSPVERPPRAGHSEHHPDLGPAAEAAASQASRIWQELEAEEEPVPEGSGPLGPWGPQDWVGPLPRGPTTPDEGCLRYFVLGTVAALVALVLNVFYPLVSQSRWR
Procedure, shortened: (§1)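 HEK293T lysate in Tris/CHAPS/IGEPAL buffer with protease inhibitors (495 µg per sample) was given fragment at 200 µM or vehicle for 3 h, in triplicate. It then received Biotin-Ahx-Ub-VS at 0.5 µM final for 1 h. Labelled DUBs were NeutrAvidin-enriched, digested with LysC and trypsin, and run by diaPASEF LC-MS/MS. Values are average log2 fragment/vehicle ratios by unpaired t-test on global-median-normalised Spectronaut quantities of proteins with ≥2 unique peptides.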

USP24 = USP24 (UniProt Q9UPU5)
Procedure, shortened: as §1

USP25 = molecular target: T2, USP25 (UniProt Q9UHP3)
T2 sequence (whole entry): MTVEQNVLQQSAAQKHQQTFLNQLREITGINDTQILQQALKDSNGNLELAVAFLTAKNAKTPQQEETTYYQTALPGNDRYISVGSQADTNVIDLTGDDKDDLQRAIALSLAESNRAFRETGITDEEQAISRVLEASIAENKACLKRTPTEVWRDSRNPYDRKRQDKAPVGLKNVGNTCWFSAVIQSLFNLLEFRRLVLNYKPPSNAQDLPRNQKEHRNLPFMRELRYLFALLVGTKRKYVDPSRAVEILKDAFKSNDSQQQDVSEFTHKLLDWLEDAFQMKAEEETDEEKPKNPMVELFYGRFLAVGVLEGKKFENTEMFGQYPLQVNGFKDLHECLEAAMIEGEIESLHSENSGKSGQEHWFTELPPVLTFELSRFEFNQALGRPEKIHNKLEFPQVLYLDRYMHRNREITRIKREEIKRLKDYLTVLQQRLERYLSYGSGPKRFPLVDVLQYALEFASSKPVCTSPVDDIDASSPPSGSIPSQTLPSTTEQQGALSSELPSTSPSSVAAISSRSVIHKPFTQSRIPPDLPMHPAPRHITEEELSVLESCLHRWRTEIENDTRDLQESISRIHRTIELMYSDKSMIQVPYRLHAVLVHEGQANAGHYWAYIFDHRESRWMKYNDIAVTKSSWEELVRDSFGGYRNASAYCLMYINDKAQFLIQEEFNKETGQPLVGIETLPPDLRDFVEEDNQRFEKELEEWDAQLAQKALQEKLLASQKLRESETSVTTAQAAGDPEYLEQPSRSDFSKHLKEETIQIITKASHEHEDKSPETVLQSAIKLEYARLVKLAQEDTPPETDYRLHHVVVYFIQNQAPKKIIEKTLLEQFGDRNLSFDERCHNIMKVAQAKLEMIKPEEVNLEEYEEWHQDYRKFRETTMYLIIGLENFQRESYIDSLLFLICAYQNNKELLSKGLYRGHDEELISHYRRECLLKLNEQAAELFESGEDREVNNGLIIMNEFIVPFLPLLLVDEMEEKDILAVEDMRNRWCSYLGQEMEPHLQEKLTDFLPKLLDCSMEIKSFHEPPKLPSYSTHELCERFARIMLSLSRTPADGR
Procedure, shortened: as §1

USP28 = molecular target: T3, USP28 (UniProt Q96RU2)
T3 sequence (whole entry): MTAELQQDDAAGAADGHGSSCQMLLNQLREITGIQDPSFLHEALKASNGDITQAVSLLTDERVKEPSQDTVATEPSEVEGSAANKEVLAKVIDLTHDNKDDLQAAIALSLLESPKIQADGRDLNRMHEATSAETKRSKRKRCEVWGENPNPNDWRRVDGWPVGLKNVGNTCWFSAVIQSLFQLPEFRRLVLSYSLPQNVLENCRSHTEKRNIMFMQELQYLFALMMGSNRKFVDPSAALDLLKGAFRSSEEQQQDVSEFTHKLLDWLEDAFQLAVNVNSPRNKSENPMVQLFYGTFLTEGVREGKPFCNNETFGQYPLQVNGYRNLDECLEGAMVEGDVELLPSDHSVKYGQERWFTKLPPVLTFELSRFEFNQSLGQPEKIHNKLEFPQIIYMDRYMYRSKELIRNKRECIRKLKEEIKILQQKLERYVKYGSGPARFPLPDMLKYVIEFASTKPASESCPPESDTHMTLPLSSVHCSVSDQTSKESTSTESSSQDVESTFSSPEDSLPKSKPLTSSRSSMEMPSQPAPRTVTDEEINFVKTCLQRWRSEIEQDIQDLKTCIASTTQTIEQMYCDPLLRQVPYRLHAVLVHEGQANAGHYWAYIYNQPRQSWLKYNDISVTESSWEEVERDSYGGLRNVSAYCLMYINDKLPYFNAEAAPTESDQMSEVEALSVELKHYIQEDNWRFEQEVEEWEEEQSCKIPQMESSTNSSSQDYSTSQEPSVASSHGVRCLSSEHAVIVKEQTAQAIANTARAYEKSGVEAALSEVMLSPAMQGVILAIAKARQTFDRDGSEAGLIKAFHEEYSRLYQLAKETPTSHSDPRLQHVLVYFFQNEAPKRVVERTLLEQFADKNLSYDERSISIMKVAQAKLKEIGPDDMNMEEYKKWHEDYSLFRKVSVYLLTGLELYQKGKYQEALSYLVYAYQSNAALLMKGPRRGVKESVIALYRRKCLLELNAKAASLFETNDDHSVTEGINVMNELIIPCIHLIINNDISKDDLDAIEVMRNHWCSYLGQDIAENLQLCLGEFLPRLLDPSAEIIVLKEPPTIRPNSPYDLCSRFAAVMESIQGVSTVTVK
Procedure, shortened: as §1

Measured: log2 ratio of Biotin-Ahx-Ub-VS probe labelling

Chain of USP24 (Q9UPU5 whole entry): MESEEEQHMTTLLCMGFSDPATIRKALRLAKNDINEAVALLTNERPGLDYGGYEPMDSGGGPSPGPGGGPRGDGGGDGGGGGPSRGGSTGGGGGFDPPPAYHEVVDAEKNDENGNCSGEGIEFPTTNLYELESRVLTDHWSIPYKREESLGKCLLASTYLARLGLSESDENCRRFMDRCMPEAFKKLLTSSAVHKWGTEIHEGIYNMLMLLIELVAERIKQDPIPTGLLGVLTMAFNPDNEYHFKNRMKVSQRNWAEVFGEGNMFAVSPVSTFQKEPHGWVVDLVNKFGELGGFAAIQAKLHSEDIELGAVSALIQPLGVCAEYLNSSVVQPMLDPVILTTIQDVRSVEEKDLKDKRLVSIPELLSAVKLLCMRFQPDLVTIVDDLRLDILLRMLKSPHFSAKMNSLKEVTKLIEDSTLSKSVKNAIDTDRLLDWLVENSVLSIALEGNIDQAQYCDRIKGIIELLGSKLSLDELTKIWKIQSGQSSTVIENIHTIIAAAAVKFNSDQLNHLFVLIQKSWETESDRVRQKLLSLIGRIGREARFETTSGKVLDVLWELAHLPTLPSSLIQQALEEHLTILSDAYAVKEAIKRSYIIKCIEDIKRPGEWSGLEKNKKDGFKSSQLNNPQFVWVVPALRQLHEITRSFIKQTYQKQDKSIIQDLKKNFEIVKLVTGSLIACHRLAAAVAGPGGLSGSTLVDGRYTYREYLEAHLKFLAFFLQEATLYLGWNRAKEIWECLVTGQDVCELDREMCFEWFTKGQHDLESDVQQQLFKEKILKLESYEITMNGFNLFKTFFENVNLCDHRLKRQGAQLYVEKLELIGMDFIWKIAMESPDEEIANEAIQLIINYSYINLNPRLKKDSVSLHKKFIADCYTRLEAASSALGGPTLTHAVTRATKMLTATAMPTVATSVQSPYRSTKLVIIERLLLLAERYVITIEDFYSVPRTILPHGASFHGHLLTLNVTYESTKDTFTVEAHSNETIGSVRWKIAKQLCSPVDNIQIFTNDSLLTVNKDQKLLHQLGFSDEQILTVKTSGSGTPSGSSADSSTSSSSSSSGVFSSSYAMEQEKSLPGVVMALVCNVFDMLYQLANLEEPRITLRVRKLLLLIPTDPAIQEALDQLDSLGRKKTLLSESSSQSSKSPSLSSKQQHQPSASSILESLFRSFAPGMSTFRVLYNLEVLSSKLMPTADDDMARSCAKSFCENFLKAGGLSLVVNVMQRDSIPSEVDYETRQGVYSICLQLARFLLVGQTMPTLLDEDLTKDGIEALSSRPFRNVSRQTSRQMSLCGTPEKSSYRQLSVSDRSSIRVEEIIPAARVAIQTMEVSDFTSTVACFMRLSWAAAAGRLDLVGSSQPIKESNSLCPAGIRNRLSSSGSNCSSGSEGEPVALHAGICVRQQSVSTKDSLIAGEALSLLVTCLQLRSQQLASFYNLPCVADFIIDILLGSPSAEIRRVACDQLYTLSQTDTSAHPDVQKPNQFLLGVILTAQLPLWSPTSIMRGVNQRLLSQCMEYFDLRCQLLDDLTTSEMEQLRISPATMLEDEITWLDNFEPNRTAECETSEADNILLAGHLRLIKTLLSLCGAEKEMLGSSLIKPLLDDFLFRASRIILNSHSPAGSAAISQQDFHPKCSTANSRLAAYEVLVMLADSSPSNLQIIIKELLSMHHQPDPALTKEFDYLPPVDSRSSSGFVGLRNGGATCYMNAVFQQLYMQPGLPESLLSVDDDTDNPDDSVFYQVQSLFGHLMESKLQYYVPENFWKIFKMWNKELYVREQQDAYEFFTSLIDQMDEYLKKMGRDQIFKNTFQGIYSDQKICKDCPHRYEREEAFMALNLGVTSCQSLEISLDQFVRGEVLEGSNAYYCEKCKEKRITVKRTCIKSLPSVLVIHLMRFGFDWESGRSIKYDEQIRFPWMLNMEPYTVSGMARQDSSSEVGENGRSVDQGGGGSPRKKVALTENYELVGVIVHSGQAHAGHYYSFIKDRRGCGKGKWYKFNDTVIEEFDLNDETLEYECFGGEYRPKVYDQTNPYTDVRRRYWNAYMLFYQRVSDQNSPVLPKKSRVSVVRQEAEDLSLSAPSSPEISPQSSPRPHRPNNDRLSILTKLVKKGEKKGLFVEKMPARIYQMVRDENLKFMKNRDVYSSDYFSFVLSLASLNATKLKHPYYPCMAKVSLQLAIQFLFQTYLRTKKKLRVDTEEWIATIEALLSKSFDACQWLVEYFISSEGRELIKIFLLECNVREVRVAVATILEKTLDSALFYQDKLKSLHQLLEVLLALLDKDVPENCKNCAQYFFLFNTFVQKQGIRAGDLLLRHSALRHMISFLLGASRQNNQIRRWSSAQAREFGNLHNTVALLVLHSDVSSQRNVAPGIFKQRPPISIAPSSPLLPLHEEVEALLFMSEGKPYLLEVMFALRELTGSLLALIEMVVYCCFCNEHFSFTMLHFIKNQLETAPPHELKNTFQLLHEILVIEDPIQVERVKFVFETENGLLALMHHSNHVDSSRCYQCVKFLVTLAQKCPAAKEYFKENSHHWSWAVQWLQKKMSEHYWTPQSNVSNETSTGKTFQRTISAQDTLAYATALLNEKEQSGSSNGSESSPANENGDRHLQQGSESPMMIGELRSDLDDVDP

CCN(Cc1ccc(C#N)cc1F)C(=O)CCl
inactive: USP19 -0.28 | USP24 -0.741 | USP25 -0.659 | USP28 -0.624
